In the library only some 9.2% were active in any assay of this set; here they are far more common.
FLuc modulator: firefly luciferase modulation, counter-screen for miR-21 project; P08659; purified FLuc, Km substrates, luminescence inhibition; Potency, µM (titrated, usually from 57.5 µM), inactives show at the highest dose activity change, negative = inhibition, most hits filed as inhibitors; 360,000 compounds, 6.9% hits; AID 588342;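 further: plate controls were vehicle for no effect and reference inhibitor for full effect; nearly all actives have a fitted effect of over 55% in size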
Target sequence (P08659 whole entry, looked up): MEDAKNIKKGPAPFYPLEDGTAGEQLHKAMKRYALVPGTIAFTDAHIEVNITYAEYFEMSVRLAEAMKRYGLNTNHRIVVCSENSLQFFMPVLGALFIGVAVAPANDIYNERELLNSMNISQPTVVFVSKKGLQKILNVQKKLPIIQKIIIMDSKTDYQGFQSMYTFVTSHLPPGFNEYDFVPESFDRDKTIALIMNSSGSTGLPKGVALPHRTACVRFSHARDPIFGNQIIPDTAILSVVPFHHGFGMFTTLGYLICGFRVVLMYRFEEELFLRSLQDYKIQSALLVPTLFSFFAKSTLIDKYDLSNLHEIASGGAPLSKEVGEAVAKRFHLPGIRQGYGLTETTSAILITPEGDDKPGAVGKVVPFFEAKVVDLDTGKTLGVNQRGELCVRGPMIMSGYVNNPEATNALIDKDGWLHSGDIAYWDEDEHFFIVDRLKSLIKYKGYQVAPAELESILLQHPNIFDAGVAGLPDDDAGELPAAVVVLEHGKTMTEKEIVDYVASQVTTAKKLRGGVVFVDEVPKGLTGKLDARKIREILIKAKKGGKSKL
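Purified P. pyralis luciferase, 10 nM final, with Km-level 10 uM D-luciferin and 10 uM ATP in 50 mM Tris acetate pH 7.5, 10 mM Mg acetate, 0.01% Tween-20, 0.05% BSA; 6-point qHTS titration about 60 µM downward; luminescence read.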
ELG1 DNA repair: ELG1-dependent DNA repair inhibition | 330,000 compounds, 2.3% hits | Potency, µM (highest dose often 46.1 µM), for inactives: at the highest dose activity change, negative = inhibition, hits mostly inhibitors | HEK293T ELG1-luciferase reporter, luminescence, 16 h; DNA damage induced by 5-fluorouridine; further: on the % scale 0 is the no-effect control and ±100 the full control effect; nearly all actives have a fitted effect of over 55% in size
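HEK293T cells expressing luciferase-tagged ELG1 (2,000/well) received 5-Fluorouridine plus compound or DMSO for 16 hr at 37 °C. Luciferase was read by ONE-Glo luminescence after 30 min at room temperature.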
Rab9 promoter act: Rab9 promoter activation. 320,000 compounds, 2.8% hits. Potency, µM (doses to about 9.22 µM), inactives show at the top dose activation, negative = inhibition, most hits filed as activators. Huh7 Rab9 promoter-luciferase reporter, luminescence, 24 h. AID 485297; further: % of control where 0% means no effect; nearly all actives have a fitted effect of over 60% in size
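Huh7 cells stably carrying Rab9 promoter–luciferase reporter, plated 1500 cells/well, compound added after 2 h and incubated 24 h at 37 °C; luciferase luminescence then read after 10 min with detection reagent.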
SMN2 splice enh: SMN2 splice variant enhancement. HEK293 SMN2-luciferase splicing reporter, luminescence, 30-36 h. Potency, µM (series often up to 46.1 µM), for inactives: top-dose activity change, positive = activation, most hits filed as activators. 210,000 compounds, 2.8% hits. AID 1458; further: % of control where 0% means no effect; nearly all actives have a fitted effect of over 55% in size
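qHTS luciferase splicing reporter: luminescence rises when SMN2 exon 7 is included in transfected HEK293 cells. Compound exposure lasted 30-36 h at 37C, with 4.5 mM final sodium butyrate as control, followed by a ONE-Glo read.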
ELG1 genotoxic: genotoxicity induction in ELG1-luciferase HEK293T cells; Potency, µM (highest dose often 46 µM), for inactives: at the top dose activity change, positive = activation, most hits filed as activators; HEK293T ELG1-luciferase reporter, luminescence, 16 h; 330,000 compounds, 1.3% hits; AID 504466; further: % of control where 0% means no effect; nearly all actives have a fitted effect of over 60% in size
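Genotoxicity was scored as increased ELG1-luciferase reporter signal, measured by ONE-Glo luminescence (30 min, room temperature). Compound or vehicle exposure of the HEK293T reporter cells lasted 16 hr at 37°C.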
NPC1 prom act: activates the NPC1 promoter; Huh7 NPC1 promoter luciferase reporter, 24 h; Potency, µM (series often up to 9.22 µM), for inactives: at the highest dose activation, usual class: activators; 320,000 compounds, 2.4% hits; AID 485313; further: % of control where 0% means no effect; nearly all actives have a fitted effect of over 60% in size
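In 1536-well qHTS, Huh7 cells harboring an NPC1 promoter–luciferase construct received compound for 24 h; activation was quantified by luminescence following luciferase reagent addition.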
* marks the source's active call; other numbers are inactive results; ? = inconclusive; · = no result shown; [ ] = another dose, or the depositor's remark. The call rests on the fitted dose curve; in most records, active means well fitted curve in the direction sought with a large enough effect; inconclusive means small, poorly fitted or top-dose-only effect, or another doubt; inactive means no such curve, though single readings can be large; an effect the other way counts as inactive or inconclusive. Potency means the concentration at half of the fitted maximal effect.

SMILES	FLuc modulator	ELG1 DNA repair	Rab9 promoter act	SMN2 splice enh	ELG1 genotoxic	NPC1 prom act
Cc1ccc(CN2CCSc3ccc(C(=O)Nc4ccc(C)cc4)cc32)cc1	21µM*	·	·	?	·	·
COC(=O)c1c(NC(=O)c2ccoc2C)sc2c1CCC2	1%	16%	2%	-2%	11%	-2%
Cc1[nH]n(-c2ccccc2)c(=O)c1/C=N/NC(=O)c1ccccc1F	?	2.3µM*	-28%	·	?	-42%
O=C(Nc1ccccc1)c1ccc(NC2CCCCC2)c(S(=O)(=O)N2CCOCC2)c1	-1%	15µM*	15%	-64%	-6%	-2%
CNS(=O)(=O)c1ccc(NC(=O)c2ccccn2)cc1	15µM*	?	2.8µM*	20µM*	?	?
Clc1ccc(CN2CCCCCCC2)cc1Cl	5%	8%	-2%	?	0%	0%
C/C(=N\NC(=O)CNC(=O)C1COc2ccccc2O1)c1ccc(Cl)cc1 (centres undefined)	-2%	-25%	0%	·	-4%	1%
O=C(O)c1cc(-c2ccc3c(c2)OCCO3)n[nH]1	11µM*	9%	0%	·	3%	-6%
CCN(CC)c1ccc(NC(=O)Nc2ccc(C(C)=O)cc2)cc1	0%	25%	4%	10%	1%	1%
COc1ccc(C(=O)NCCSc2ccccc2)cc1	1.5µM*	?	0.35µM*	2.8µM*	2.6µM*	0.35µM*
Cc1nn(-c2ccc(N3CCCCC3)nn2)c(C)c1CCC(=O)NCc1ccccc1	-23%	·	·	·	·	·
COC(=O)/C(=C\c1cc(OC)c(OC)c(OC)c1)c1nc2ccccc2[nH]1	?	?	-4%	-99%	-6%	-10%
NC(=O)c1c(NC(=O)CSc2nnc(Cc3ccccc3)n2Cc2ccco2)sc2c1CCC2	4%	23µM*	-10%	-47%	-22%	-3%
CC(C)COc1ccc(-c2nnc(-c3ccncc3)o2)cc1	3.4µM*	?	0.63µM*	19%	15%	1.1µM*
CCN1CCN(C(=O)c2[nH]c3ccc(OC)cc3c2C)CC1	-2%	16%	0%	·	-7%	0%
Cc1c(C(=O)O)sc(S(=O)(=O)N2CCN(C(=O)Cc3ccccc3Cl)CC2)c1C(=O)O	·	3%	2%	·	-1%	0%
O=S(=O)(Nc1cccc(-c2ccc3nncn3n2)c1)c1cccs1	-8%	?	3%	?	?	-1%
CCn1nnc(-c2ccc(N)cc2)n1	-2%	?	4%	?	11%	-9%
CCOc1cc(/C=C/C(=O)c2ccc(C)cc2)ccc1OCC(=O)N(C)C	?	18µM*	-15%	-15%	-13%	-5%
O=C(NC(=S)Nc1ncc(Br)cc1Br)c1cncc(Br)c1	?	·	·	-35%	·	·
C(=N\Nc1cc(N2CCCCC2)ncn1)/c1ccco1	4.8µM*	?	?	·	?	?
CN=c1scc(-c2ccccc2F)n1/N=C/c1ccc(O)c(O)c1O	0.76µM*	?	?	0.63µM*	9%	?
COC(=O)c1cc(C)sc1NC(=O)CN1CCN(C(=O)c2ccco2)CC1	0%	21µM*	7%	·	-7%	0%
c1ccc(CN2CCC(Nc3ncnc4sccc34)CC2)cc1	5%	6.5µM*	-17%	-84%	-12%	-17%
O=C(CSc1nc(=O)n(CCN2CCOCC2)c2c1CCC2)Nc1ccc(F)cc1F	1%	·	·	·	·	·
SMILES	FLuc modulator	ELG1 DNA repair	Rab9 promoter act	SMN2 splice enh	ELG1 genotoxic	NPC1 prom act
CCOC(=O)CSc1nc(-c2ccc3c(c2)OCO3)ccc1C#N	5.4µM*	?	0.79µM*	11%	?	2.5µM*
COc1ccc2c(c1)CC/C(=C\C=C\c1ccccc1OC)C2=O	2.1µM*	?	?	11µM*	9%	?
Clc1ccc(-n2nnc(-c3cccnc3)n2)cc1Cl	?	?	3.2µM*	·	?	4µM*
C/C(=N\NC(=O)c1c(Br)cnn1C)c1ccc(NC(=O)c2ccc(F)cc2)cc1	4%	?	2%	?	16µM*	12%
O=C(CNC(=O)c1ccccn1)N/N=C/c1ccccc1	?	17%	-1%	7%	1%	-2%
CN(C)c1nc(N)nc(-c2nc3ccccc3s2)n1	?	?	?	8.9µM*	3.3µM*	8%
CCCCN(Cc1cc2ccccc2[nH]c1=O)C(=O)c1cccc(Cl)c1	4%	·	·	-3%	·	·
Cc1cc(N2Cc3ccccc3C2)ccc1C=O	6.7µM*	?	0.32µM*	·	5.8µM*	?
O=C(Cc1ccc(NC2=NC3CS(=O)(=O)CC3S2)cc1)NCCc1ccccc1 (centres undefined)	-2%	5%	1%	·	6%	2%
COc1ccc(CN2CCN(C(=O)C3CCN(S(=O)(=O)c4cccs4)CC3)CC2)c(OC)c1OC	-4%	10µM*	-12%	-35%	-5%	-5%
COc1ccc(C)c2sc(=NC(=O)C(C)C)n(C)c12	-1%	-1%	2%	-16%	2%	6%
COCCOC(=O)c1c(NC(=O)COC(=O)c2ccc(C)o2)sc(C(N)=O)c1C	3%	?	-7%	·	-3%	-6%
CCn1c(SCC(=O)c2ccc(O)c(O)c2)nnc1-c1ccccc1	?	?	-8%	?	21µM*	-2%
CS(=O)(=O)N1CCC[C@@]2(CCN(C(=O)Nc3cccc(F)c3)C2)C1	·	·	·	-9%	·	·
Cc1cc(C)cc(NC(=O)Nc2ccc(-n3ccc(C(F)(F)F)n3)cc2)c1	-11%	?	2%	·	-10%	?
C/C=C(/C)C(=O)Nc1cccc(C2=NOC3(C2)C[C@H](C(N)=O)N(C(=O)COc2ccc(Cl)cc2)C3)c1 (some centres undefined)	-13%	?	1%	·	-1%	-6%
CCc1ccc(-n2c(CCC(=O)O)ccc2-c2cccs2)cc1	13µM*	·	·	2%	·	·
Cc1cc(C)nc(NC(=O)c2ccccc2O)n1	?	-15%	14%	·	-3%	-5%
Cc1cc(C(=O)NNS(=O)(=O)c2cc(C(=O)O)ccc2Cl)c(C)n1-c1ccccc1	24µM*	?	-7%	·	0%	-2%
COC(=O)Cc1[nH]n(-c2ccccc2)c(=O)c1C=Nc1ccc(C)cc1	9.5µM*	0%	-3%	·	2%	0%
N.N.N.N.N.N.N.N.N.N.N.N.N.N.O.O.[Ru+4].[Ru+5].[Ru+5]	·	·	-11%[46.1 µM]	·	·	-12%[46.1 µM]
Cc1ccc(-n2c(C)cc(C(=O)CSc3n[nH]c(N)n3)c2C)cc1	9.5µM*	?	20%	-34%	1%	26%
C[C@@H]1C=C[C@](Cc2ccccc2)(C(=O)NCCN2CCOCC2)N1C(=O)c1ccccc1	·	·	·	-10%	·	·
CCn1c(CC(=O)Nc2cccc(OC)c2)nnc1SCC(=O)Nc1nccs1	-4%	3%	-5%	-4%	-14%	1%
